# Measurements as given in PubChem BioAssay AID1259415 (National Center for Advancing Translational Sciences (NCATS), 2018).
# Where “and” joins values, the source holds several entries; their conditions need not be identical. Identical values can stand only once. About 18,000 (4.4%) of roughly 410,000 compounds were called active. Inconclusive results (about 7%) are left out. Rule as the data show it: active = activity change below about -60%; inconclusive = no clear call, values can overlap the other calls; inactive = above about -39%. What follows is part of a selection rich in actives, with near analogues and random picks from the rest.
# Test: qHTS Assay for inhibitors of the human cytomegalovirus (HCMV)
# Conditions: HFF cells, HCMV-luciferase reporter, 72 h; at 57.5 µM; active compounds read low
# Procedure, shortened: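 Luciferase read-out from HCMV-luciferase-infected HFFs (MOI 1 PFU/cell) 72 h post infection at 37C; compounds added after 16 h cell attachment; activity normalized between buffer-only basal and Salinomycin (10uM) inhibitor controls.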
# % is scaled to controls: 0 for no effect and ±100 for the full control effect.
row,SMILES,"activity change, negative = inhibition"
1,CCOc1cccc(=NC2CCCCC2)c2c(C)[nH]c(C)c12,-110% (active)
2,Cc1ccc(-c2nnc(SCc3ccccc3C)o2)cc1,82.8% (inactive)
3,O=[N+]([O-])c1ccc(NC(=S)N2CCN(c3ccccn3)CC2)cc1,-38.3% (inactive)
4,Cc1cccc(Cc2c(C)nc3nc(SCc4ccccc4Cl)nn3c2C)c1,4.98% (inactive)
5,Cc1ccc(OCCCCN2CCCCC2)c(Br)c1,-23.7% (inactive)
6,COc1ccccc1N1CCN(C(=O)C2CCN(S(=O)(=O)c3c(C)noc3/C=C/c3ccc(C)cc3)CC2)CC1,1.7% (inactive)
7,CCOC(=O)c1c(C)[nH]c(C)c1S(=O)(=O)N1CCCC(C(=O)NCc2ccccc2Cl)C1 (stereo not given),-15.8% (inactive)
8,CCn1c(CN2CCC(C)CC2)nc2cc(NC(=O)c3ccccc3[N+](=O)[O-])ccc21,-37.4% (inactive)
9,CCC(CC)NC(=O)/C=C/c1cccc([N+](=O)[O-])c1,-60.1% (active)
10,CCOc1ccccc1C(=O)NC1(C(F)(F)F)NC(=O)N(CCc2ccc(OC)c(OC)c2)C1=O (stereo not given),-4.49% (inactive)
11,CC1=C[C@H]2Cc3cc(C)cc(C)c3S(=O)(=O)[C@@H]2C=C1,-67.4% (active)
12,COc1ccc(CN2CCNC(=O)C2CC(=O)NCc2cn[nH]c2-c2ccccc2)c(F)c1 (stereo not given),-65.5% (active)
13,Cc1ccc(C(=O)N2CCc3cc(CNC(=O)c4ccc(Br)cc4)ccc32)cc1,-17.7% (inactive)
14,CCOc1ccc(CCNC(=O)Cn2nc(CC)n3c(cc4sc(CC)cc43)c2=O)cc1OCC,-8.37% (inactive)
15,COC(=O)C1=C(c2ccccc2)c2ccccc2S(=O)(=O)N1CC(=O)Nc1ccccc1C(F)(F)F,-5.56% (inactive)
16,Cc1nc2sc(C)c(C)n2c(=O)c1S(=O)(=O)NCCc1ccc(Cl)cc1,6.07% (inactive)
17,CCCN(CCC)CCCNC(=O)Cn1cc2c(n1)-c1c(oc(C(=O)N3CCCC3)c1C)CC2,-39.7% (inactive)
18,COc1ccc(Cn2ccn(Cc3cccc(OC)c3)c(=O)c2=O)cc1,6.59% (inactive)
19,CC(=O)Nc1ccc(S(=O)(=O)NCC2CCC(C(=O)NCCc3ccccc3)CC2)cc1 (stereo not given),0% (inactive) and -12.6% (inactive)
20,COc1cccc2c1C(=O)c1c(O)c3c(c(O)c1C2=O)CC(O)(C(C)=NNC(=O)c1ccc(Cl)c(Cl)c1)CC3OC1CC(N)C(O)C(C)O1 (stereo not given),-99% (active)
21,CC1COC2C(O1)N(S(C)(=O)=O)CCN2S(C)(=O)=O (stereo not given),17.4% (inactive)
22,Cc1ccc(C)c(Cn2c(=O)n(CCC(=O)NCc3ccc4c(c3)OCO4)c(=O)c3sccc32)c1,-25.1% (inactive)

row,SMILES,"activity change, negative = inhibition"
1,COc1ccc(-n2c(SCC(N)=O)nc3c(oc4ccccc43)c2=O)cc1,-15.1% (inactive)
2,O=C(OCc1ccccc1)c1ccc(O)cc1,17.9% (inactive)
3,Cc1ccc(CNC(=O)CCc2c(C)nn(-c3ccc(N4CCCC4)nn3)c2C)cc1,19.6% (inactive)
4,CCOC(=O)c1c(S(=O)(=O)N2CCC(C(=O)NCc3ccccc3OC)CC2)c(C)n(C)c1C,9.09% (inactive)
5,Cc1ccc(OCC(=O)N2CCN(C(=O)c3cccnc3)CC2)cc1,-12.6% (inactive)
6,Cn1sc(=O)c2cc(S(=O)(=O)NC3CC3)ccc21,-82.6% (active)
7,c1nnc2c3c4c(sc3ncn12)CCC4,-65.9% (active)
8,Cc1cccc(NC(=O)c2nc(S(=O)(=O)Cc3ccccc3)ncc2Cl)c1,-100% (active)
9,Cn1nnnc1SCC(=O)Nc1cccc(S(=O)(=O)N2CCCCC2)c1,-105% (active)
10,O=C(CN1CCN(Cc2ccc(F)cc2Cl)C1=O)NCc1cccs1,-20.5% (inactive)
11,COc1ccc(/C=C/C(=O)c2ccc(NS(=O)(=O)c3ccc(C)cc3)cc2)cc1O,-96.5% (active)
12,CCOC(=O)c1[nH]c(C)c(CCC(=O)N2CCN(c3ccccc3)CC2)c1C,-11% (inactive)
13,CCc1ccc(CN(Cc2ccco2)C(=O)c2ccccc2Cl)cc1,33.9% (inactive)
14,CC(C)c1ccc(C2CC(=O)N3CN(C4CCCCC4)CSC3=C2C#N)cc1 (stereo not given),-5.74% (inactive)
15,CC(C)Cn1c(N)c(C(=O)COC(=O)CN2C(=O)C3CC=CCC3C2=O)c(=O)n(C)c1=O (stereo not given),-31.7% (inactive)
16,Cc1ccc(Cl)cc1N1CCN(C(=O)c2cnc3c(-c4ccc(F)cc4)c(C)nn3c2C)CC1,7.36% (inactive)
17,COc1ccc(-c2cc(NC=O)c3ncc(-c4cccc(C(=O)N(C)C)c4)n3c2)c(OC)c1,40.1% (inactive)
18,C/C(=N\NC(=O)CNc1cccc2ccccc12)c1ccc(Br)s1,21.2% (inactive)
19,COc1cc(NS(=O)(=O)c2ccc3c(c2)OCC(C(=O)N2CCCC2)O3)cc(OC)c1 (stereo not given),-21.9% (inactive)
20,COc1ccccc1-c1noc(CSc2nc(C)cc(=O)[nH]2)n1,-61.9% (active)
21,CC(C)N1CCc2c(sc(NC(=O)Cc3ccccc3)c2C#N)C1,-9.26% (inactive)
22,COC(=O)C1=CN(c2c(C)cc(C)cc2C)C(N)=C(C#N)C1c1cccc(F)c1 (stereo not given),-18.9% (inactive)

row,SMILES,"activity change, negative = inhibition"
1,COc1ccccc1Nc1c2c(nc3ccc(NC(=O)/C=C/c4cc(OC)c(OC)c(OC)c4)cc13)CCCC2,-98.3% (active)
2,COc1cc(C(=O)N(Cc2ccc(C(C)C)cc2)C2CCS(=O)(=O)C2)cc(OC)c1OC (stereo not given),11.7% (inactive)
3,CCOc1ccc(CNC(=O)CCc2c(C)nn(-c3ccc(N4CCCCC4)nn3)c2C)cc1,17.5% (inactive)
4,O=C1CC(Sc2ncn[nH]2)C(=O)N1c1ccccc1 (stereo not given),-11.2% (inactive)
5,Cc1ccc(Cl)cc1NC(=O)CSc1nc2ccccc2nc1Cc1ccccc1,36.7% (inactive)
6,CCC1(C)CC(=O)c2c(ccc3oc(C(=O)Nc4ccc(C(C)=O)cc4)c(C)c23)O1 (stereo not given),-8.87% (inactive)
7,CCN(CC)P(=O)(/C(Cl)=C\Nc1c(C)n(C)n(-c2ccccc2)c1=O)N(CC)CC,54% (inactive)
8,CCOC(=O)c1[nH]cnc1C(=O)Nc1ccccc1C,-21.4% (inactive)
9,CCOC(=O)c1c(C)oc2ccc(N(C(=O)c3ccncc3)S(=O)(=O)c3ccc(CC)cc3)cc12,-6.14% (inactive)
10,COc1cc(Br)cc2cc(S(=O)(=O)c3ccccc3)c(=O)oc12,14.3% (inactive)
11,Cc1ccc(Cl)cc1N1CCN(C(=O)C2CCC(CNS(=O)(=O)c3cccs3)CC2)CC1 (stereo not given),-25.7% (inactive)
12,CCCCOc1ccc(C(=O)NCC(=O)OCC(=O)c2c(N)n(C)c(=O)n(C)c2=O)cc1,-28.8% (inactive)
13,COC(=O)[C@H]1[C@H](CO)[C@H]2Cn3c(cccc3=O)[C@H]2N1CC1CC1,3.17% (inactive)
14,O=C(Nc1c(-c2ccc(F)cc2)nc2ccccn12)c1cccc(F)c1,-69.4% (active)
15,CC(C)(C)c1ccc(S(=O)(=O)Nc2ccc(O)c(Sc3nc4ccccc4s3)c2)cc1,-13.2% (inactive)
16,CCOC(=O)CC1(NC(=O)c2cc(COc3cncc(Cl)c3)on2)CCCCC1,-73.4% (active)
17,OCc1cnc(SCc2ccc(F)cc2)n1Cc1ccc(F)cc1,-26.3% (inactive)
18,Cn1nnnc1SCC(=O)Nc1sccc1C(N)=O,3.24% (inactive)
19,COc1ccc(/C=N/n2c(C)cc(C)cc2=O)cc1,-24.9% (inactive)
20,COc1ccc2c(c1)Cc1sc(NC(=O)c3ccccc3Br)nc1-2,-70.4% (active)
21,C=CCOc1cccc(CNCc2cccnc2)c1,21.4% (inactive)
22,O=C(CSc1ccsc1[N+](=O)[O-])N1CCCCC1,3.43% (inactive)

row,SMILES,"activity change, negative = inhibition"
1,Cc1c(C(=O)Nc2cccc(Cl)c2)oc2ccc(S(=O)(=O)N3CCOCC3)cc12,4.49% (inactive)
2,O=C(NN=CC=Cc1ccccc1)C(O)C(O)C(=O)NN=CC=Cc1ccccc1 (stereo not given),-99% (active)
3,O=C1OCCC1=COCCCCOC=C1CCOC1=O,19% (inactive)
4,CC1CC(C)CN(S(=O)(=O)c2cccc(C(=O)N3C(=O)c4cccc(N)c4C3=O)c2)C1 (stereo not given),4.25% (inactive)
5,COc1ccc(N(CC(=O)NCCc2ccc(Cl)cc2)S(=O)(=O)c2c(C)nn(C)c2C)cc1,-14.4% (inactive)
6,CCOC(=O)c1c(CN(C)C)n(-c2ccccc2)c2cc(Br)c(O)cc12,-35% (inactive)
7,COc1ccc(S(=O)(=O)N2CCCC(C(=O)Nc3ccc(NC(=O)c4ccccn4)cc3)C2)cc1 (stereo not given),62.8% (inactive)
8,Cc1cc(S(=O)(=O)NCC(C)C)ccc1OCC(=O)NC1CC1,-9.36% (inactive)
9,O=C(Cn1cc(SCc2cccc(Cl)c2)c2ccccc21)N1CCCCC1,24.5% (inactive)
10,CSc1nc(C)nc2c1c(=O)n(C)c(=O)n2C,6.36% (inactive)
11,COc1cc(OC)cc(C(=O)NCCc2csc3nc(-c4ccccc4F)nn23)c1,-6.5% (inactive)
12,CC1CCCN(C(=O)Cn2c(=O)oc3ccccc32)C1 (stereo not given),12.6% (inactive)
13,COc1ccc(-c2csc(C(O)c3cccc(Cl)c3)n2)cn1 (stereo not given),-37.6% (inactive)
14,CNC[C@H]1OCc2cnnn2CCCC(=O)N([C@H](C)CO)C[C@@H]1C,-9.25% (inactive)
15,O=C(c1ccc2c(c1)N(Cc1ccccc1)C(=O)c1ccccc1S2(=O)=O)N1CCCC1,-21.3% (inactive)
16,Cc1scc(C(=O)NNC(=S)NCc2ccccc2)c1C,-63.5% (active)
17,CCN(C(=O)c1sc2cc(OC)ccc2c1Cl)c1ccccc1,-99.2% (active)
18,O=C(CNC(=O)COc1ccccc1)NCCc1ccccn1,31.2% (inactive)
19,COc1ccc(-c2n[nH]c3c2CN(C(=O)c2ccc(F)cc2)CC3)cc1,0% (inactive)
